High-throughput results: PubChem BioAssay, National Center for Advancing Translational Sciences (NCATS)
SARS PLpro yeast-1 = inhibitors of SARS-CoV papain-like protease in yeast; S. cerevisiae expressing SARS-CoV PLpro, growth rescue; Potency, µM (titrated, usually from 32.9 µM), most hits filed as activators; 330,000 tested, 0.19% active; calls by dose curve; further: nearly all actives have a fitted effect of over 55% in size
HCV inh = HCV inhibition; Huh7.5.1 HCVcc-Cre infection, luciferase reporter, 44 h; 340,000 tested, 3.4% active; Potency, µM (series often up to 41.8 µM), usual class: inhibitors; active means well fitted inhibition curve with a large enough effect; inconclusive means small, poorly fitted or top-dose-only effect, or another doubt; inactive means no such curve, though single readings can be large or run the other way
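A cell-based infection assay in which seeded cells (1,000 per well) receive test compound after 4 h, are inoculated with HCVcc-Cre at approximately 0.5 moi, and are incubated 44 h before luminescence detection.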
HCMV antiviral = blocks human cytomegalovirus replication | 410,000 tested, 4.5% active | activity change, negative = inhibition, % at 57.5 µM | HFF cells, HCMV-luciferase reporter, 72 h; stronger effect = lower value | AID 1259415; in the data active means activity change below about -60%; inconclusive means no clear call, values can overlap the other calls; inactive means above about -39%
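Compounds were evaluated in HFFs infected with an HCMV luciferase reporter virus (MOI 1 PFU/cell). Luciferase in lysates collected 72 h post infection served as the replication measure.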
FMDV inh = antivirals against foot and mouth disease virus | FMDV antiviral cell-based qHTS | Potency, µM (series often up to 57.9 µM), most hits filed as inhibitors | 410,000 tested, 1.2% active; calls by dose curve; tested in HEK293T cells; further: read-out not given here; nearly all actives have a fitted effect of over 45% in size
MARV entry inh = Marburg virus entry inhibition. 300,000 tested, 1.8% active. AID 540276. Marburg virus pseudotyped entry inhibition, cell reporter. Potency, µM (series often up to 37.8 µM), actives largely listed as inhibitors; calls by dose curve; tested in HEK293 cells
LASV entry inh = Lassa virus entry inhibition; Lassa virus pseudotype entry inhibition, cell reporter; Potency, µM (highest dose often 37.9 µM), most hits filed as inhibitors; 300,000 tested, 1.2% active; calls by dose curve; tested in HEK293 cells; further: nearly all actives have a fitted effect of over 50% in size
SARS PLpro yeast-2 = Rescues yeast growth by inhibiting SARS-CoV PLpro | shares compounds with SARS PLpro yeast-1 | yeast expressing SARS-CoV PLpro, growth phenotype rescue | calls only | 1,000 tested, 19% active | AID 652038; call rule not given here
Each line names hits and unclear results; the compound was inactive in the other large screens (follow-up assays come after a bar, where shown). Shown are actives, neighbours in structure and some others; about 8% of the full set was active somewhere.

CCC(=O)N1CCc2cc(S(=O)(=O)N3CCc4ccccc43)ccc21	none
Cc1ccc2[nH]cc(C(=O)NCc3cccs3)c(=O)c2c1	HCV inh 10µM, LASV entry inh inconclusive (no result: FMDV inh)
Cc1ccc(CSc2ncnc3ccccc23)cc1	none
Cc1cccc(CS(=O)(=O)c2ncc(Cl)c(C(=O)NCc3ccc4c(c3)OCO4)n2)c1	HCMV antiviral -78, FMDV inh 32µM (no result: MARV entry inh, LASV entry inh)
N#CCSc1ccccc1NC(=O)COC(=O)C1CCN(C(=O)c2ccc(Cl)cc2)CC1	none (no result: SARS PLpro yeast-1, HCV inh, MARV entry inh, LASV entry inh)
C1=C(c2ccc3c(c2)CN(Cc2cccn2-c2ncccn2)CCO3)Cc2ccccc21	none (no result: SARS PLpro yeast-1, HCV inh, HCMV antiviral, MARV entry inh, LASV entry inh)
N#C/C(=C\c1coc2ccccc2c1=O)C(N)=S	HCV inh inconclusive
O=C(c1cccc(Cn2cccn2)c1)N1CCC(n2c(C3CCCO3)nc3cc(C(F)(F)F)ccc32)CC1 (centres undefined)	none (no result: SARS PLpro yeast-1, HCV inh, HCMV antiviral, MARV entry inh, LASV entry inh)
O=C(Nc1ccccc1N1CCN(C(=O)c2ccccc2)CC1)c1ccc(Cl)cc1	HCV inh inconclusive, MARV entry inh inconclusive, LASV entry inh inconclusive
Cc1nn(-c2ccccc2Cl)c(Cl)c1/C=N/Nc1nc2ccccc2s1	HCMV antiviral -94, FMDV inh 0.0009µM, MARV entry inh 0.033µM, LASV entry inh 1.1µM
Cc1cc(S(=O)(=O)N2CCN(Cc3ccc4c(c3)OCO4)CC2)cc(C)c1N1CCCC1=O	HCMV antiviral -96, FMDV inh inconclusive
Cn1cc(C(=O)NCc2ccccc2)c2ccccc21	MARV entry inh inconclusive
Cc1cc(CNC(=O)CCN2Cc3cc(Cl)ccc3OC(C)C2)nn1C (centres undefined)	none (no result: SARS PLpro yeast-1, HCV inh, HCMV antiviral, MARV entry inh, LASV entry inh)
CCNc1ccc(C(=O)OCC(=O)NC(C)c2ccccc2)cc1[N+](=O)[O-] (centres undefined)	HCV inh inconclusive, HCMV antiviral -66
CCOc1ccc2oc(-c3ccccc3)c(C(=O)O)c2c1	none
CCOc1cc(/C=C2\C(=O)ON=C2c2ccccc2)ccc1OC	FMDV inh 35.5µM (no result: MARV entry inh, LASV entry inh)
CCS(=O)(=O)c1ncc(Cl)c(C(=O)Nc2ccc(S(=O)(=O)N3CCC(C)CC3)cc2)n1	HCV inh inconclusive, HCMV antiviral -100, FMDV inh 14µM, MARV entry inh inconclusive, LASV entry inh inconclusive
CC1CCCN(c2nc3c(c(=O)[nH]c(=O)n3C)n2CCCc2ccccc2)C1 (centres undefined)	SARS PLpro yeast-1 inconclusive, FMDV inh inconclusive (no result: MARV entry inh, LASV entry inh) | SARS PLpro yeast-2 inactive
COc1ccc(/C=C2\N=C(c3ccccc3Cl)NC2=O)cc1	HCV inh inconclusive, HCMV antiviral -73 (no result: MARV entry inh, LASV entry inh)
COc1ccc2c(c1)CC[C@@H]1[C@@H]2CC[C@]2(C)[C@@H](NCCCCCCN3C(=O)C=CC3=O)CC[C@@H]12	none (no result: SARS PLpro yeast-1, HCV inh, HCMV antiviral, MARV entry inh, LASV entry inh)
O=[N+]([O-])c1ccc(-c2nc(=S)c3c(o2)CCCC3)cc1	HCMV antiviral -101, MARV entry inh inconclusive
O=[N+]([O-])c1cc2c(cc1/C=N\NS(=O)(=O)c1ccccc1)OCO2	HCMV antiviral -84, MARV entry inh inconclusive (no result: FMDV inh)
O=C(CCl)Nc1ccccc1Sc1ccccc1	SARS PLpro yeast-1 13µM, FMDV inh inconclusive, MARV entry inh inconclusive, LASV entry inh inconclusive
O=C1OC(N2C(=O)CC[C@H]2C(=O)Nc2ccc3c(c2)OCO3)c2ccccc21 (some centres undefined)	HCV inh 0.89µM (no result: MARV entry inh, LASV entry inh)
Cc1ccc(N(Cc2ccccc2)C(=O)c2cc(S(=O)(=O)N3CCOCC3)ccc2N2CCCC2)cc1	HCV inh inconclusive, HCMV antiviral -61, MARV entry inh inconclusive, LASV entry inh inconclusive
CCCCN(C(=O)CSCC(=O)Nc1ccc(C)cc1)c1c(N)n(Cc2ccccc2)c(=O)[nH]c1=O	HCV inh inconclusive, HCMV antiviral inconclusive
CC(C)(C)OC(=O)N1CCCC(C(=O)Nc2cccc(C(=O)NCCCCc3ccccc3)c2)C1 (centres undefined)	FMDV inh inconclusive, MARV entry inh inconclusive (no result: SARS PLpro yeast-1, LASV entry inh)
O=C(NC1CCN(C(=O)N2c3ccccc3Sc3ccccc32)CC1)c1ccco1	HCV inh inconclusive, HCMV antiviral inconclusive, MARV entry inh inconclusive, LASV entry inh inconclusive
COC(=O)c1cc(NC(=O)c2ccc(-c3ccc(Cl)cc3Cl)o2)cc(C(=O)OC)c1	none (no result: SARS PLpro yeast-1, HCV inh, MARV entry inh)
CN1C(=O)c2ccc(NC(=O)c3ccc(N4CCCCC4)c([N+](=O)[O-])c3)cc2C1=O	SARS PLpro yeast-1 14µM, FMDV inh 18µM | SARS PLpro yeast-2 inactive
COc1ccc(S(=O)(=O)N2CCN(Cc3ccc4c(c3)OCO4)CC2)cc1C	none (no result: SARS PLpro yeast-1, HCV inh, MARV entry inh)
O=C1CN(/N=C/c2ccc([N+](=O)[O-])o2)C(=O)N1	HCV inh 25.1µM, MARV entry inh inconclusive, LASV entry inh inconclusive
COC(=O)c1ccccc1NC(=O)c1nc(S(=O)(=O)Cc2cccc(C)c2)ncc1Cl	HCMV antiviral -60, FMDV inh inconclusive (no result: SARS PLpro yeast-1, HCV inh)
Cc1ccc(C)c(N2CCN(C(=O)c3cnc4c(-c5ccccc5)c(C)nn4c3C)CC2)c1	none (no result: SARS PLpro yeast-1, HCV inh, MARV entry inh)
Cc1cc(C)cc(N(CCC(=O)Nc2nnc(C3CC3)s2)S(=O)(=O)c2ccc(Cl)cc2)c1	HCV inh inconclusive, HCMV antiviral -61, MARV entry inh inconclusive
CCCc1cc(=O)oc2cc(OCC(=O)NCCc3c[nH]c4ccc(OC)cc34)ccc12	HCV inh 18µM (no result: MARV entry inh, LASV entry inh)
Cc1ccc(C(=O)CC(=O)c2ccc(C)cc2O)cc1	HCV inh inconclusive, MARV entry inh inconclusive
CNC(=O)c1cc2n(n1)CCCN(Cc1ccc(F)cc1)C2=O	none (no result: SARS PLpro yeast-1, HCV inh, MARV entry inh)
Cc1cc(C(=O)Nc2ccc(N3CCCC3)c(Cl)c2)ccc1[N+](=O)[O-]	HCV inh inconclusive, MARV entry inh inconclusive
C=CCn1c(O)c(N=NC(=S)Nc2cccc(C)c2)c2ccccc21	SARS PLpro yeast-1 inconclusive, HCV inh inconclusive, MARV entry inh inconclusive, LASV entry inh inconclusive | SARS PLpro yeast-2 active
Cc1cc(Cl)n2c(nc3ccccc32)c1C#N	HCV inh inconclusive, FMDV inh 7.9µM, MARV entry inh 4.5µM, LASV entry inh inconclusive
Cc1noc(C)c1S(=O)(=O)NC(=O)C1(C)CCN1C(=O)Cc1ccc(-c2ccccc2)cc1 (centres undefined)	none (no result: SARS PLpro yeast-1, HCV inh, MARV entry inh, LASV entry inh)
Cn1c(=O)c2c(SCC(=O)Nc3ccc4c(c3)OCCO4)nc(CC(C)(C)C)nc2n(C)c1=O	HCMV antiviral -64 (no result: MARV entry inh, LASV entry inh)
Cc1ccc(-n2nc(C)c3c(C)c(CCC(=O)NCc4ccc(Cl)cc4)c(C)nc32)cc1	none (no result: SARS PLpro yeast-1, HCV inh)
COCC(C)NC(=S)NC(=O)c1cc(S(=O)(=O)N2CCOCC2)ccc1C (centres undefined)	HCMV antiviral inconclusive
Nc1c(Cl)cc(-c2csc(N3CCCC3c3nc4cc(Cl)c(Cl)cc4n3CCCO)n2)cc1Cl (centres undefined)	HCV inh 2µM (no result: SARS PLpro yeast-1, MARV entry inh, LASV entry inh)
CCN(CC)CCN(C(=O)c1ccc2c(c1)OCCO2)c1nc2cc3c(cc2s1)OCO3	HCV inh inconclusive, MARV entry inh inconclusive
O=C(c1ccco1)N1CCC2(CCCN(Cc3ccccc3)C2)CC1	none (no result: SARS PLpro yeast-1, HCV inh, HCMV antiviral, MARV entry inh, LASV entry inh)
COc1ccc(NC(=O)Cn2c(=O)oc3cc(S(=O)(=O)NC4CCCC4)ccc32)cc1OC	HCMV antiviral active (no result: SARS PLpro yeast-1, HCV inh, MARV entry inh)
